Measurements taken from PubChem BioAssay AID624288 (National Center for Advancing Translational Sciences (NCATS), 2012).
Among all 340,000 compounds or so, about 1,400 (0.41%) were called active. Another 4% or so got no clear call; they are omitted. The call rests on the fitted dose curve; cell line not stated here. For the sample, actives were picked, then their nearest neighbours and some compounds at random.

experiment: qHTS for Antagonists of gsp, the Etiologic Mutation Responsible for Fibrous Dysplasia/McCune-Albright Syndrome: qHTS; conditions: gsp-mutant cells, cAMP HTRF, 30 min; series mostly up to 76.9 µM; activity change, negative = inhibition: at the top concentration; further: nearly all actives have a fitted effect of over 65% in size
Excerpt: McCune-Albright syndrome (MAS) is a rare disease caused by somatic mutations in Gsgsp), a widely expressed protein central in signal transduction from G-coupled protein receptors (GPCRs). The disease symptoms are diverse, owing to the fact that the patients are mosaics with varying degrees of tissue involvement. Greater than 90% of the mutations in Gs in MAS occur at the R201 position and are equally divided between R201H and R201C. The R201 residue is central in the intrinsic GTPase activity of Gs and the H and C mutations lead to loss of, or impairment of, the GTPase activity. The intrinsic GTPase activity is necessary to terminate the interaction between Gs and adenylate cyclase, and to terminate the cAMP-mediated signaling of the given GPCR pathway. Thus, these activating mutations lead to ligand-independent activation of GPCR pathways. The tissue phenotype is determined by the role of Gs in the function of a given cell, and excess Gs/cAMP signaling in that cell. For example, pituitary somatotrophs overproduce growth hormone in a growth hormone releasing hormone-independent fashion, and gigantism/acromegaly ensues. Skeletal stem cells in the bone marrow behave as if they are under constant parathyroid hormone stimulation and fail to differentiate into osteoblasts and osteocytes, and proliferate as immature osteogenic cells and lead to the marrow fibrosis of fibrous dysplasia of bone. The goal of this project is to identify molecules with inhibitory activity at gsp mutations that will not only allow for in-depth study of the underlying molecular and cellular pathophysiology, but also serve as compounds from which drugs to treat FD/MAS can be developed NIH Chemical Genomics Center [NCGC] NIH Molecular Libraries Probe Centers Network [MLPCN] MLPCN Grant: IRP-FT-DE-2011-01 Assay Submitter (PI): Michael Collins, NIDCR
1.#Seed 2000 cells/well in 6 ul DMEM 10% FBS, 1% Pen/Strep, 0.5 mg/ml G418 2.#Incubate 16-24 hr at 37C, 5% CO2, 95% humidity 3.#Aspirate leaving 1 ul residual volume 4.#Dispense 5 ul/well DPBS + 1 mM CaCl2, 0.5 mM MgCl2, 0.05% BSA, 0.005% Tween 20 5.#Aspirate leaving 2 ul residual volume 6.#Dispense 23 nl/well compounds in DMSO 7.#Dispense 1 ul/well 300 uM Ro-20174 in DMEM 10% FBS 8.#Incubate 30 min at 37C, 5% CO2, 95% humidity 9.#Dispense 1.5 ul/well HTRF reagent: cAMP-d2 in lysis buffer 10.#Dispense 1.5 ul/well HTRF reagent: anti-cAMP antibody-K in lysis buffer 11.#Incubate 30 min at room temperature 12.#Detect HTRF signal using EnVision plate reader
On the % scale 0 is the no-effect control and ±100 the full control effect; potency means the concentration at half of the fitted maximal effect.

| SMILES | Potency | activity change, negative = inhibition |
| --- | --- | --- |
| CC1=CC(=Cc2sc3ccccc3[n+]2C)C=C(C)O1 | 44.7 µM (active) |  |
| CN(C)C(=O)NC(O)C(Cl)(Cl)Cl (stereo not given) |  | 7.94% (inactive) |
| C=CCn1c(O)c(/C=N/N2CCOCC2)c(=O)[nH]c1=S |  | -6.96% (inactive) |
| Cc1ccc(-n2c(-c3ccc([N+](=O)[O-])cc3)nc3ccccc3c2=O)cc1 |  | -12.7% (inactive) |
| COc1cc(C(c2c(O)c3ccccc3oc2=O)c2c(C)n(C)n(-c3ccccc3)c2=O)ccc1O (stereo not given) |  | 19.4% (inactive) |
| COC(=O)C1=C(c2c(C)noc2C)C[C@@H]2CC[C@H]1N2C(=O)NCc1ccc2c(c1)OCO2 |  | 4.81% (inactive) |
| CC[C@H]1CN2CCc3cc(OC)c(OC)cc3[C@@H]2C[C@@H]1C[C@H]1NCCc2cc(OC)c(OC)cc21 |  | -7.25% (inactive) |
| CCC(=O)CC(c1ccc([N+](=O)[O-])cc1)c1c(O)c2ccccc2oc1=O (stereo not given) | 31.6 µM (active) |  |
| COc1ccc(-n2c(-c3ccccc3)nc3ccccc3c2=O)cc1 |  | -9.38% (inactive) |
| CC(=O)OC1C2(CC3N4C(=O)C5(CO)SSC4(CC31O)C(=O)N5C)OC(C)C(C)(C)C2=O (stereo not given) |  | 4.27% (inactive) |
